Compound activity as filed in PubChem BioAssay.
MPTP block: inhibitors of mitochondrial permeability transition pore. isolated mouse mitochondria, Ca2+ swelling absorbance, 30 min. inhibition, % at 10 µM. 360,000 tested, 1.4% active. AID 602449;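 active = inhibition of 50% or more, scaled per plate between neutral and stimulator controls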;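 note: 0% = DMSO wells given calcium and 100% = 1 mM EGTA wells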
Mdm2-MdmX inh: disrupts the human Mdm2-MdmX interaction | inhibition, % at 8 µM | SaOS-2 split-luciferase Mdm2/MdmX complementation, luminescence | AID 485346 | O15151+Q00987 | 330,000 tested, 3% active;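 active = inhibition of at least 50% at 8 µM in the primary screen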
Target sequence (O15151 whole entry, looked up): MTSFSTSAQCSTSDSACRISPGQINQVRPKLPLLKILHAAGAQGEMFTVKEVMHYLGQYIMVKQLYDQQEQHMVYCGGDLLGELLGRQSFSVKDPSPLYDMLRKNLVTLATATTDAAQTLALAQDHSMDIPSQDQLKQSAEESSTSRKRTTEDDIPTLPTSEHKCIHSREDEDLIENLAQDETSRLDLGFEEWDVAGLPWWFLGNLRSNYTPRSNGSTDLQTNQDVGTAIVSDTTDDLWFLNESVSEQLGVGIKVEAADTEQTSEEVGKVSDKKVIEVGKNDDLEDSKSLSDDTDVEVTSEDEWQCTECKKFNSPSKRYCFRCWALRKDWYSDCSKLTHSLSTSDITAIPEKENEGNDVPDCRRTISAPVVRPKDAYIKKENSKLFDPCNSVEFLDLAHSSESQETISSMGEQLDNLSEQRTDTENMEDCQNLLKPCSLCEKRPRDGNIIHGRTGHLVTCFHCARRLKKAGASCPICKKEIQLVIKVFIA
Target sequence (Q00987 whole entry, looked up): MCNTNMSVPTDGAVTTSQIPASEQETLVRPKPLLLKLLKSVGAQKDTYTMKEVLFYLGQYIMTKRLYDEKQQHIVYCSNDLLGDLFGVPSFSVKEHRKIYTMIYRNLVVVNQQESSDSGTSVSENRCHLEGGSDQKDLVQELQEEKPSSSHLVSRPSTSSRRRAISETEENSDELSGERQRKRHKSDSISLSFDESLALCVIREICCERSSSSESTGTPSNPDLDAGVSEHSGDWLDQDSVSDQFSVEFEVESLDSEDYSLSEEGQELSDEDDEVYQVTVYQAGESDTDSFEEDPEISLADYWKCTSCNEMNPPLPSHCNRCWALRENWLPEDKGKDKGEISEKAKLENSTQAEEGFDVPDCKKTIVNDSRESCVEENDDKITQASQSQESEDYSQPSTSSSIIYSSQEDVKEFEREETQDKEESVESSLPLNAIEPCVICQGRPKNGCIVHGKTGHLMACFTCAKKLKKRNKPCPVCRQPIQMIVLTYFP
NR3A LBD binder: NR3A (human) ligand-binding domain modulation; NR3A LBD differential scanning fluorimetry, Tm shift; 0% = protein alone, 100% = glycine-bound protein; Tm shift relative to glycine control, % at 25 µM; 340,000 tested, 2.5% active; AID 1259313;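 active = melting temperature shift of at least 10% of the positive control shift, at one fixed dose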
SKKanGAS inh: inhibitors of SKKanGAS S. pyogenes growth in kanamycin (SK-promoter or general growth effect) | BacTiter-Glo, 6 h | inhibition, % at 7.5 µM | 300,000 tested, 1.3% active | AID 1662;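 active = mean replicate score, as percent of positive control median, at least 50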;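 note: strain carries kanamycin resistance gene driven by streptokinase promoter and grows in 40 µg/ml kanamycin; loss of luminescence reflects streptokinase promoter inhibition or plain growth inhibition; 0% = median of DMSO wells and 100% = positive control at its reference dose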
CSC inhib: blocks cancer stem cells. cancer stem cell-like cells viability, luminescence. inhibition, % at 7.5 µM. 300,000 tested, 1.1% active; in the data active = inhibition above about 75%; tested in HMLE shEcad cells
Beta apoptosis: beta cell apoptosis inhibition. protection from apoptosis, % (no concentration beside the values). 300,000 tested, 0.8% active. INS-1E cytokine-induced death, ATP luminescence, 48 h; percent of positive-control rescue, neutral wells zero;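 active = Every replicate reaches about 75%, or at least half do and their mean reaches it too, limit read from the data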;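 note: 0% = cytokine-treated negative control wells and 100% = positive control rescue; higher means more ATP so stronger rescue from cytokine killing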
* hit, by the source's call. An excerpt weighted towards active compounds, which were near 6.9% of everything screened.

`O=c1c2ccccc2nnn1CSc1ccccc1F` gave MPTP block 2, Mdm2-MdmX inh -108, NR3A LBD binder 11*, SKKanGAS inh -1, CSC inhib 3 and Beta apoptosis -3.
`CC(=O)Nc1ccc(CN2CCN(c3cccc(C(F)(F)F)c3)CC2)cc1` gave MPTP block 0, Mdm2-MdmX inh -38, NR3A LBD binder 20*, SKKanGAS inh 1, CSC inhib 3 and Beta apoptosis 7.
CCN(CC(=O)Nc1ccc(NC(C)=O)cc1)C(=O)/C=C/c1ccc2c(c1)OCO2 was read as MPTP block -2, Mdm2-MdmX inh 2, NR3A LBD binder 31*, SKKanGAS inh -2, CSC inhib 66 and Beta apoptosis 0.
`O=c1[nH]c2cc3c(cc2cc1C(c1nnnn1Cc1ccccc1)N1CCCCCC1)OCCO3` (stereo not drawn) gave MPTP block 3, Mdm2-MdmX inh 0, NR3A LBD binder 0, SKKanGAS inh 7, CSC inhib 9 and Beta apoptosis -8.
O=C(O)c1c(C(=O)O)c(-c2ccc(Br)cc2)n2c1CSC2 was read as MPTP block 4, Mdm2-MdmX inh -15, NR3A LBD binder 14*, SKKanGAS inh 1, CSC inhib -18 and Beta apoptosis 0.
`COc1ccc(Cc2c(-c3cccc(Cl)c3)nc3ccc(C)cn23)c(C)c1` gave MPTP block 1.
O=C1C=CC(=Nc2ccc3c(c2)Cc2cc(F)ccc2-3)O1 was read as MPTP block -2 and NR3A LBD binder 23*.
`N#Cc1ccccc1CN1C(=O)S/C(=C/c2cccn2-c2ccc(C(=O)O)cc2)C1=O` gave MPTP block 0, Mdm2-MdmX inh 12, NR3A LBD binder -1, SKKanGAS inh 57*, CSC inhib -11 and Beta apoptosis -2.
For COc1ccc2cc(C(=O)C3CCCN(C(=O)C4=NN(C)C(=O)CC4)C3)ccc2c1 (stereo not drawn) the results were MPTP block -2, Mdm2-MdmX inh -8, NR3A LBD binder 1, SKKanGAS inh 6, CSC inhib 0 and Beta apoptosis -4.
For COc1ccccc1CN1CN(S(=O)(=O)c2ccccc2)c2nc3ccccc3nc21 the results were MPTP block 1, Mdm2-MdmX inh 9, NR3A LBD binder -1, SKKanGAS inh 50*, CSC inhib 4 and Beta apoptosis 5.
Cc1nnc(SC(C)C(=O)NC2CCCCC2)[nH]c1=O (stereo not drawn) was read as MPTP block -3 and NR3A LBD binder 0.
For COc1ccc(C2/C=C\CC(NC(=O)OCC3c4ccccc4-c4ccccc43)CC(=O)N2Cc2ccccc2F)cc1 (stereo not drawn) the results were MPTP block 0, Mdm2-MdmX inh 26 and NR3A LBD binder 14*.
For CCCCCN(C(=O)CCC(=O)OC(C)C(=O)Nc1cccc(C#N)c1)c1c(N)n(CCCC)c(=O)[nH]c1=O (stereo not drawn) the results were MPTP block -2, Mdm2-MdmX inh 7, NR3A LBD binder 18*, SKKanGAS inh -1, CSC inhib 0 and Beta apoptosis 3.
For O=C(CNC(=O)c1ccccc1Br)N/N=C\c1cc([N+](=O)[O-])cc(Br)c1O the results were MPTP block -5, Mdm2-MdmX inh 24, NR3A LBD binder 2, SKKanGAS inh 59*, CSC inhib 27 and Beta apoptosis -6.
For COc1ccc(CNC(=O)CN(C(=O)c2csnn2)c2cccc(C(C)=O)c2)cc1 the results were MPTP block 0, Mdm2-MdmX inh 14, NR3A LBD binder -4, SKKanGAS inh -9, CSC inhib -6 and Beta apoptosis -3.
`NC(=O)COC(=O)CC(NC(N)=O)c1ccc(Cl)cc1` (stereo not drawn) gave MPTP block 1, Mdm2-MdmX inh 1, NR3A LBD binder 13*, SKKanGAS inh -5, CSC inhib -16 and Beta apoptosis -10.
O=C(N/N=C/c1ccc(OC(=O)c2ccco2)cc1)c1ccccn1 was read as MPTP block -1, Mdm2-MdmX inh -34, NR3A LBD binder 14*, SKKanGAS inh 9 and CSC inhib -16.
Screening CC1CCCC(CC(N)=O)CC1 (stereo not drawn) returned MPTP block 1 and NR3A LBD binder 2.
Screening COC(=O)CNC(c1ccccc1)c1cc(Br)ccc1NS(=O)(=O)c1ccccc1 (stereo not drawn) returned MPTP block 0, Mdm2-MdmX inh 23, NR3A LBD binder -1, SKKanGAS inh 30, CSC inhib -23 and Beta apoptosis -9.
For COc1cc(OC)cc(C(=O)Nc2ccc(-c3nc4ccccc4o3)cc2)c1 the results were MPTP block 0, Mdm2-MdmX inh 26, NR3A LBD binder 20*, SKKanGAS inh 34, CSC inhib 14 and Beta apoptosis 35.
Cc1ccc(NC(=O)c2ccc(N3C(=O)C4CC=C(Cl)CC4C3=O)cc2)cc1 (stereo not drawn) was read as MPTP block -1, Mdm2-MdmX inh 14, NR3A LBD binder 26* and SKKanGAS inh 0.
For Brc1ccc(Nc2nc(-c3cccnc3)cs2)cc1 the results were MPTP block 27, Mdm2-MdmX inh -125, NR3A LBD binder 21*, SKKanGAS inh 1, CSC inhib 7 and Beta apoptosis -1.
For COCCCNC(=O)C[C@H]1C[C@H](C(=O)N2CCCCC2)[C@@]2(CCc3ccccc3)c3[nH]c4ccc(Cl)cc4c3CCN2C1=O the results were MPTP block 0, Mdm2-MdmX inh 32 and NR3A LBD binder -11.
Screening O=C1NC(=Nc2ccccc2Cl)S/C1=C\c1cc([N+](=O)[O-])ccc1O returned MPTP block 6, Mdm2-MdmX inh 10, NR3A LBD binder 20*, SKKanGAS inh 28 and CSC inhib 32.
CS(=O)(=O)c1ccc([C@@H](O)[C@@H](CO)NC(=O)C(Cl)Cl)cc1 was read as MPTP block -1, Mdm2-MdmX inh 13, NR3A LBD binder -1, SKKanGAS inh 108*, CSC inhib -16 and Beta apoptosis 22.
Cc1ccc(Cl)cc1NC(=O)c1cc(S(=O)(=O)N2CCOCC2)cn1C was read as MPTP block 0, Mdm2-MdmX inh 16, NR3A LBD binder 7, SKKanGAS inh -2, CSC inhib -3 and Beta apoptosis -5.
`CSc1ccccc1C(=O)Nc1cc2c(cc1C(=O)O)OCCCO2` gave MPTP block 0, Mdm2-MdmX inh 23, NR3A LBD binder 3, SKKanGAS inh 3 and Beta apoptosis -3.
O=C(Oc1ccc(NC2=C(Cl)C(=O)c3ccccc3C2=O)cc1)c1ccc([N+](=O)[O-])cc1 was read as MPTP block 13, NR3A LBD binder -1 and SKKanGAS inh 54*.
